A selection: hits, their analogues and other compounds. The true share with any hit is near 2.1%.
NRP1-CendR mod – modulators of CendR peptide binding to NRP-1, primary screen, biochemical, fluorescence polarization, uHTS; Neuropilin-1 (Homo sapiens), O14786; FAM-RPARPAR peptide binding to NRP-1; inhibition, % at 25 µM; 360,000 compounds, 0.85% hits; AID 602438, 2012;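 active means inhibition or corrected inhibition above about 18%, plus a signal ratio from 0.5 to 1.5, limit read from the data, passing the limit was not always enough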
Target sequence (O14786 whole entry, looked up): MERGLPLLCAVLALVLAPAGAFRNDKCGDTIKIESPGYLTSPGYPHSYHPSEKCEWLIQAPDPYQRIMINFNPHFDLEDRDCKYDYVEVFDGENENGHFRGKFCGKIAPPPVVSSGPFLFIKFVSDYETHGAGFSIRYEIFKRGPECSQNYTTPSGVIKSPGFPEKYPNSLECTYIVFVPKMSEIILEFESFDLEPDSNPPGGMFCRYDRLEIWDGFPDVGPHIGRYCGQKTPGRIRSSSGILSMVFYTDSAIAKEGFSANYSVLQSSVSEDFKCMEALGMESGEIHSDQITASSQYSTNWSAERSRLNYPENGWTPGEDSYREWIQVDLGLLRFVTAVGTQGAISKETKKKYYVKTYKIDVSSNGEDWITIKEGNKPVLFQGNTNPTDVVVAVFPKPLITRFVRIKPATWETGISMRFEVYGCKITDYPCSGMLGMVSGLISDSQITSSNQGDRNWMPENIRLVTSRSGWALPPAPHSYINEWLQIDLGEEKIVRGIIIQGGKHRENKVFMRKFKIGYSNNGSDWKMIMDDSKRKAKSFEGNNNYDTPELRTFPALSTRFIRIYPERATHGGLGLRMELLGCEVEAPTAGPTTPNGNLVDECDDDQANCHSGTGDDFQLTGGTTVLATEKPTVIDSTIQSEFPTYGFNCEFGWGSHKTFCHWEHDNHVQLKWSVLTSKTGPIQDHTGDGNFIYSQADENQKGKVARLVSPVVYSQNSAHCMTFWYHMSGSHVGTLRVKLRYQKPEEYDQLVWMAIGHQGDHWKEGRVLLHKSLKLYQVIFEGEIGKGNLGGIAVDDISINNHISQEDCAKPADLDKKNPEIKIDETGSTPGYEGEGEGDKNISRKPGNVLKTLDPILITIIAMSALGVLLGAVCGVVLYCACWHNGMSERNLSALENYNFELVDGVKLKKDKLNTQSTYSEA
eIF4H FP inh – human eIF4H binding inhibitors, primary screen, translation initiation inhibitor project, biochemical, uHTS, fluorescence polarization. Eukaryotic translation initiation factor 4H (Homo sapiens), Q15056. eIF4H fluorescence polarization binding assay. inhibition, % at 35 µM. 290,000 compounds, 0.94% hits. AID 2012, 2009;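 further: calls also rest on retests at 20 µM and on dose response follow-up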
PABP1 MLLE inh – inhibitors of PABP1 MLLE–PAM2 peptide binding, primary screen, biochemical, fluorescence polarization, FITC-PAM2, GST-MLLE | 360,000 compounds, 0.36% hits | Polyadenylate-binding protein 1 (Homo sapiens), P11940 | AID 588489, 2011 | inhibition, % at 20 µM; in the data active means inhibition above about 35%, passing the limit was not always enough
PABP FP inh – PABP poly(A) RNA binding inhibitors, primary screen, biochemical, fluorescence polarization, uHTS | AID 2014, 2009 | 290,000 compounds, 1% hits | inhibition, % at 35 µM;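 further: calls also rest on retests at 20 µM and on dose response follow-up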
Large screens that a line does not name were inactive. Unless noted, how the calls were made is not given here.

CCOc1cc(/C=N/NC(=O)C(=O)NCC2CCCO2)ccc1OCC(=O)N1CCOCC1 (stereo not drawn)	none
CC(Oc1ccc2c3c(c(=O)oc2c1)CCC3)C(=O)NC1CCN(Cc2ccccc2)CC1 (stereo not drawn)	NRP1-CendR mod 18.0 (no result: eIF4H FP inh, PABP FP inh)
COC(=O)c1c(NC(=O)CN(c2ccccc2)S(C)(=O)=O)sc2c1CCCC2	NRP1-CendR mod 27.0
CCn1c(=O)cc(SCC(=O)N2CCCCC2)c2ccccc21	NRP1-CendR mod 22
COC(=O)[C@]12CCCCC=C1N(CCC1=CCCCC1)C(=O)[C@H](CC(=O)NCc1cccc(C(F)(F)F)c1)C2	none (no result: eIF4H FP inh, PABP1 MLLE inh, PABP FP inh)
O=c1nc2s/c(=C\c3ccco3)c(=O)n2nc1Cc1ccc(F)cc1	eIF4H FP inh 84, PABP FP inh 58
Nc1ccc2ncccc2c1N	eIF4H FP inh 87, PABP FP inh 0.7
CCn1c(O)c(/C=C/C=C/C=Nc2ccccc2)sc1=S	none
COc1ccc(-c2c(C)c3ccc(O)cc3oc2=O)cc1	none (no result: eIF4H FP inh, PABP FP inh)
CC1CN(C(=O)/C=C/c2ccccc2Cl)CC(C)O1 (stereo not drawn)	none
CSc1cccc(CN2CCC(CO)(Cc3cccc(C(F)(F)F)c3)CC2)c1	NRP1-CendR mod 29.8
CCCCn1c(CCCNC(=O)c2ccco2)nc2ccccc21	NRP1-CendR mod 22
Nn1c(SCC(=O)Nc2ccc3c(c2)OCO3)nnc1-c1ccccc1	none
Cc1cc(C)n(CCc2nc(-c3cccs3)cs2)n1	NRP1-CendR mod 31.0
CC(C)C[C@H]1CNC(=S)N1CC1CCCN1C[C@H](CC(C)C)N1C[C@H](Cc2ccc(O)cc2)N(CC2CCCCCC2)C1=S (stereo partly drawn)	none (no result: eIF4H FP inh, PABP FP inh)
CCOC(=O)COn1c(=O)c(-c2cc3ccccc3o2)[n+]([O-])c2ccccc21	PABP FP inh 42
O=C(C[C@H]1C/C=C\CC[C@H](Cc2ccc(F)cc2)C(=O)OC[C@@H]2CCCN2C1=O)N[C@H](CO)Cc1ccccc1	none (no result: eIF4H FP inh, PABP FP inh)
CC(C)C[C@H]1CN(CCCC[C@@H]2CNC(=O)C(=O)N2CCc2ccccc2)C(=O)C(=O)N1CCC1CCCCC1	none (no result: eIF4H FP inh, PABP1 MLLE inh, PABP FP inh)
COc1ccc(NC(=O)CSc2nnc(-c3ccccc3C)n2N)cc1	PABP1 MLLE inh 37.2
CN(C)c1cc(-c2ccc(Cl)c(Cl)c2)oc(=O)c1Cl	none
CCCCn1c(NC(=S)Nc2ccccc2)nc2ccccc21	PABP1 MLLE inh 40
CC1(C(=O)NS(=O)(=O)c2cccs2)CCN1C(=O)CC1CC1 (stereo not drawn)	none (no result: eIF4H FP inh, PABP FP inh)
O=C(CCCNC(=O)/C(=C\c1ccc(F)cc1)NC(=O)c1ccccc1)OCc1ccccc1	NRP1-CendR mod 30.7
Cc1cc(C)nc(SCC(=O)Nc2ccccc2[N+](=O)[O-])n1	none
COc1ccc(C(O)c2nc(-c3cc(F)cc(F)c3)cs2)cc1 (stereo not drawn)	NRP1-CendR mod 40 (no result: eIF4H FP inh, PABP FP inh)
COc1cc(OC)cc(N2CCN(S(=O)(=O)c3ccc(-n4cnnn4)cc3)CC2)c1	none
COC(=O)CCNC(=O)Cc1ccc(S(=O)(=O)N2CCCCC2)s1	none (no result: eIF4H FP inh, PABP FP inh)
COc1ccc(/C=N/NC(=O)CNC(=O)c2ccncc2)cc1OC	none
COc1cc2c(c(OC)c1OC)-c1c(cc(OC)c(OC)c1OC)C[C@](C)(O)[C@@H](C)C2	NRP1-CendR mod 39
COC(=O)c1c(C)[nH]c(O)c1C=Nc1ccc(C(C)C)cc1	eIF4H FP inh 85, PABP FP inh 80
COc1cc(CCN(C(=O)c2cccc(S(C)(=O)=O)c2)C(CCc2ccccc2)c2nc3ccccc3[nH]2)cc(OC)c1 (stereo not drawn)	none (no result: eIF4H FP inh, PABP FP inh)
Cc1ccc2c(c1)C(=O)C(=O)N2Cc1ccccc1	none (no result: eIF4H FP inh, PABP FP inh)
COc1cc(NC(=O)c2ccc3c(=O)n(Cc4ccco4)c(=S)[nH]c3c2)cc(OC)c1OC	eIF4H FP inh 64
Cc1nonc1NC(=O)CSc1nc2ccccc2o1	eIF4H FP inh 83, PABP FP inh 72
CC(C)S(=O)(=O)C1=NSC2=NC(=O)/C(=C\c3ccc(-c4cccc(C(=O)O)c4)o3)C(=N)N21	PABP FP inh active
CC(NC(=O)CNC(=O)c1sc2ccccc2c1Cl)c1cccnc1 (stereo not drawn)	none
O=[N+]([O-])c1ccc2nc(N3CCCC3)sc2c1	PABP FP inh 50.3
COc1cc(C(O)c2nc(-c3cc4ccccc4o3)cs2)ccc1F (stereo not drawn)	none (no result: eIF4H FP inh, PABP FP inh)
CC1(Cc2ccccc2Cl)C(=O)Nc2ccc(OC(F)(F)F)cc21 (stereo not drawn)	none (no result: eIF4H FP inh, PABP FP inh)
CCOC(=O)N1CCC2(CC1)C(C#N)=C(N)Oc1c2c(C)nn1-c1cccc(Cl)c1	eIF4H FP inh 71.4, PABP FP inh 71.7
Nc1c(-c2ccccc2)sc2ccc3ccccc3[n+]12	PABP1 MLLE inh 39
O=C(CC1CCCC1)NNC(=O)c1ccc(Br)cc1	none (no result: eIF4H FP inh, PABP FP inh)
Cc1ccccc1NC(=O)c1cccc(NC(=O)CCC(=O)O)c1	NRP1-CendR mod 22.8
Cn1nnc(NC(=S)NC(=O)/C=C/c2ccco2)n1	eIF4H FP inh 87.7, PABP FP inh 81.5
O=C(CN1C(=O)S/C(=C\c2ccccc2)C1=O)NNC(=O)c1ccccc1O	eIF4H FP inh 7.4, PABP FP inh 97
COc1ccccc1NC(=O)Nc1nc(CC(=O)Nc2ccc(N(C)C)cc2)cs1	none (no result: eIF4H FP inh, PABP FP inh)
Cn1c(=O)[nH]c2cc(Cl)cnc21	eIF4H FP inh inconclusive, PABP1 MLLE inh 47, PABP FP inh inconclusive
CCOC(=O)c1c(NC(=S)NC)sc2c1CC(C)(C)SC2	eIF4H FP inh 52.4
Cc1cc(C(=O)CSc2nc3ccccc3o2)c(C)n1C1CC1	eIF4H FP inh 88, PABP FP inh 98
CN1CCN(C2CN(Cc3ccc([N+](=O)[O-])cc3)S(=O)(=O)C2)CC1 (stereo not drawn)	none (no result: eIF4H FP inh, PABP FP inh)
COc1ccc(C(=O)NC(=O)Nc2ncccc2C)cc1	NRP1-CendR mod 31.2
Cc1cccn2c(CNCC3OCCc4ccccc43)c(C(=O)N3CCCCC3)nc12 (stereo not drawn)	none
N#CC(C#N)=Cc1cccn1-c1ccc(C(=O)O)cc1	eIF4H FP inh 87
O=C1CC(=O)NC(SCC(=O)Nc2ccccc2[N+](=O)[O-])=N1	eIF4H FP inh 78, PABP FP inh 60
CC1CCN(C(=O)c2ccc(N3CCOCC3)c([N+](=O)[O-])c2)CC1	none (no result: eIF4H FP inh, PABP FP inh)
CC(C)(C)[C@H]1COC(=O)CCCC/C=C\C[C@H](CC(=O)N(CCO)Cc2ccccc2)C(=O)N1	none (no result: eIF4H FP inh, PABP FP inh)
COc1cc([N+](=O)[O-])ccc1NC(=O)COC(=O)c1c[nH]c(=O)[nH]c1=O	none (no result: eIF4H FP inh, PABP FP inh)
O=C(CCn1cncn1)N1CCCC(N2CCN(c3ccc(F)cc3)CC2)C1 (stereo not drawn)	NRP1-CendR mod 24.7
COc1ccc(/C=N\Nc2ccccn2)c(OC)c1	none

Assay outcomes deposited in PubChem BioAssay by Sanford-Burnham Center for Chemical Genomics.
